# Assay results from PubChem BioAssay (Tox21).
# Where “and” joins values, the source holds several entries; their conditions need not be identical. Equal values may be shown once. Results filed as inconclusive are left out. Entries that show only a call come without a potency. Where a structure was tested more than once in an assay, its records may differ in their call. Calls of active or inactive are those of the source. Calls follow the shape of the dose curve; as a rule, active = well fitted curve in the direction sought with a large enough effect in the repeat runs; inconclusive = weak or mixed curves; inactive = no such curve, though single readings can be large; an effect the other way counts as inactive or inconclusive.
# Tests used:
# [1] = A CellTox Green Cytotoxicity Assay to monitor cytotoxicity in HEK293 cells - 40 hour (AID 1224871); also: nearly all actives have a fitted effect of over 45% in size; also: potency is read from the fitted curve at half-maximal effect
# In short: (§1)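 Tox21 screen in HEK293: membrane-impermeant cyanine dye fluoresces on binding dead-cell DNA; compound pinned 5 h post-seeding, plates held at 37 C, signal read repeatedly through 40 h.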
# [2] = qHTS RealTime-Glo MT Cell Viability Assay in HepG2 cells - 8 hour (AID 1224873); also: nearly all actives have a fitted effect of over 55% in size; also: potency is read from the fitted curve at half-maximal effect
# In short: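 Real-time viability: cells seeded at 600 per well together with NanoLuc and cell-permeant prosubstrate, compounds added after 5 h incubation. Luminescence tracked at 0, 8, 16, 24, 32 and 40 h of exposure.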
# [3] = qHTS RealTime-Glo MT Cell Viability Assay in HEK293 cells - 40 hour (AID 1224874); conditions: RealTime-Glo luminescence; max response: stronger effect = lower value; also: nearly all actives have a fitted effect of over 50% in size; also: potency is read from the fitted curve at half-maximal effect
# In short: (§2)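 HEK293 + NanoLuc + prosubstrate, 600 cells/well; 5 h, 37 C/5% CO2; compound 23 nL in DMSO by pintool; 37 C; luminescence read at 0, 8, 16, 24, 32 and 40 h time points.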
# [4] = A CellTox Green Cytotoxicity Assay to monitor cytotoxicity in HEK293 cells - 24 hour (AID 1224875); also: nearly all actives have a fitted effect of over 45% in size; also: potency is read from the fitted curve at half-maximal effect
# In short: as §1
# [5] = qHTS RealTime-Glo MT Cell Viability Assay in HepG2 cells - 32 hour (AID 1224877); also: nearly all actives have a fitted effect of over 55% in size; also: potency is read from the fitted curve at half-maximal effect
# In short: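 Tox21 10K library screened in qHTS format on HepG2 cells carrying RealTime-Glo reagents. Compounds were added after a 5 h preincubation, and the luminescent signal from continuous culture was measured repeatedly during 40 h treatment.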
# [6] = A CellTox Green Cytotoxicity Assay to monitor cytotoxicity in HepG2 cells - 24 hour (AID 1224878); also: nearly all actives have a fitted effect of over 45% in size; also: potency is read from the fitted curve at half-maximal effect
# In short: (§3)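 Measurements at 0, 8, 16, 24, 32 and 40 h of treatment captured CellTox Green fluorescence in HepG2 cells that had been co-plated with reagent and preincubated 5 h at 37 C/5% CO2.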
# [7] = A CellTox Green Cytotoxicity Assay to monitor cytotoxicity in HepG2 cells - 40 hour (AID 1224879); also: nearly all actives have a fitted effect of over 40% in size; also: potency is read from the fitted curve at half-maximal effect
# In short: as §3
# [8] = qHTS RealTime-Glo MT Cell Viability Assay in HEK293 cells - 0 hour (AID 1224880); also: top concentration of the series differs between compounds; nearly all actives have a fitted effect of over 45% in size
# In short: as §2
# [9] = qHTS RealTime-Glo MT Cell Viability Assay in HEK293 cells - 16 hour (AID 1224872); also: potency is read from the fitted curve at half-maximal effect; nearly all actives have a fitted effect of over 50% in size
# In short: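 Luminescence generated by NanoLuc from substrate produced by living HEK293 cells served as the viability signal. Each value reflects the reading at its stated time point during continuous 40 h compound exposure at 37 C.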
# [10] = A CellTox Green Cytotoxicity Assay to monitor cytotoxicity in HepG2 cells - 16 hour (AID 1224876); also: nearly all actives have a fitted effect of over 45% in size; also: potency is read from the fitted curve at half-maximal effect
# In short: as §3
Structure (SMILES),Potency [1],Potency [2],max response [3],Potency [4],Potency [5],Potency [6],Potency [7],Potency [8],Potency [9],Potency [3],Potency [10]
NC(=O)CCl,inactive,inactive,11.6% (inactive),inactive,inactive,inactive,inactive,inactive,–,–,–
Clc1ccc(CO/N=C(\Cn2ccnc2)c2ccc(Cl)cc2Cl)c(Cl)c1,inactive,–,–,inactive,–,–,–,inactive,21.3 µM (active),–,–
COc1cc(C=O)cc2c1[C@H](COC(N)=O)[C@]1(OC(C)=O)ON2C[C@H]2[C@@H]1N2C(C)=O,inactive,inactive,–,inactive,–,0.11 µM (active),–,inactive,–,0.0309 µM (active),inactive
CCCCN(CCCC)C(=S)[S-].CCCCN(CCCC)C(=S)[S-].[Zn+2],15.5 µM (active),21.9 µM (active),–,21.9 µM (active),24.5 µM (active),34.7 µM (active),24.5 µM (active),–,–,11 µM (active),48.9 µM (active)
O=[N+]([O-])O.O=[N+]([O-])O.[Cd],6.92 µM (active),inactive,–,–,–,49 µM (active),43.6 µM (active),inactive,–,24.5 µM (active),inactive
C=CCOC(N)=O,inactive,inactive,0.832% (inactive),inactive,inactive,inactive,inactive,inactive,–,–,inactive
c1cc[c]([Sb]([c]2ccccc2)[c]2ccccc2)cc1,inactive,inactive,–,inactive,inactive,inactive,inactive,inactive,–,54.9 µM (active),inactive
C=COCCCl,inactive,inactive,15.2% (inactive),inactive,inactive,inactive,inactive,inactive,–,–,inactive
CCCCCCCCCCCCCN1CC(C)OC(C)C1 (stereo unspecified),inactive,inactive,-1.65% (inactive),inactive,inactive,inactive,inactive,inactive,–,–,inactive
Nc1ccccc1C(=O)OC/C=C/c1ccccc1,inactive,inactive,–,inactive,inactive,inactive,inactive,inactive,–,24.6 µM (active),inactive
Nc1ccc(Cc2ccc(N)c(Cl)c2)cc1Cl,inactive,–,–,inactive,–,inactive,inactive,inactive,29.9 µM (active),–,inactive
[Cd+2].[Cl-].[Cl-],24.8 µM (active) and 7.76 µM (active),inactive,–,–,–,22.1 µM (active) and 38.9 µM (active),19.7 µM (active) and 24.5 µM (active),inactive,–,12.4 µM (active),55.4 µM (active) and inactive
C[C@]12CC[C@H](O)C[C@H]1CC[C@@H]1[C@@H]2C[C@@H](O)[C@]2(C)[C@@H](C3=CC(=O)OC3)CC[C@]12O,inactive,inactive,–,inactive,inactive,inactive,inactive,inactive,–,0.776 µM (active),–
ClC1=C(Cl)[C@]2(Cl)[C@@H]3[C@@H](Cl)[C@@H](Cl)C[C@@H]3[C@@]1(Cl)C2(Cl)Cl,inactive,inactive,15.9% (inactive),inactive,inactive,inactive,inactive,inactive,–,–,inactive
CCOCn1c(-c2ccc(Cl)cc2)c(C#N)c(Br)c1C(F)(F)F,24.5 µM (active),–,–,inactive,–,17.4 µM (active),12.3 µM (active),inactive,6.16 µM (active),–,inactive
CC1(C)[C@H](C(=O)O[C@H](C#N)c2cccc(Oc3ccccc3)c2)[C@@H]1/C=C(\Cl)C(F)(F)F,inactive,inactive,-24.1% (inactive),inactive,inactive,inactive,inactive,–,–,–,inactive
CN(C)CCc1c[nH]c2ccc(O)cc12,inactive,inactive,2.26% (inactive),inactive,inactive,inactive,–,inactive,–,–,–
Oc1ccc(C(c2ccc(O)cc2)(C(F)(F)F)C(F)(F)F)cc1,43.4 µM (active) and inactive,inactive,–,–,inactive,54.7 µM (active) and 24.5 µM (active),–,inactive,–,38.7 µM (active),54.9 µM (active)
COc1ccc(N)cc1N,inactive,inactive,–,inactive,inactive,inactive,inactive,–,–,–,inactive
CC(C)OC(=S)S,inactive,inactive,12.1% (inactive),inactive,inactive,inactive,–,inactive,–,–,inactive
c1ccc2c(c1)OCC(C1=NCCN1)O2 (stereo unspecified),23.9 µM (active),inactive,–,inactive,inactive,inactive,inactive,inactive,–,19 µM (active),inactive
ClC1=C(Cl)C2(Cl)C3C(Cl)C=CC3C1(Cl)C2(Cl)Cl (stereo unspecified),55.2 µM (active) and 49 µM (active),–,–,49.2 µM (active) and 49 µM (active),–,–,–,inactive,43.8 µM (active) and 43.6 µM (active),–,–
CN(CCCC(O)c1cccnc1)N=O (stereo unspecified),inactive,inactive,-1.33% (inactive),–,inactive,inactive,–,inactive,–,–,inactive
CC(=O)[O-].CC(=O)[O-].[Hg+2],5.49 µM (active),2.45 µM (active),–,–,2.19 µM (active),2.19 µM (active),1.55 µM (active),–,–,1.55 µM (active),2.75 µM (active)
